Data published in PubChem BioAssay (NCATS).
Results filed as inconclusive are left out. The source made the active and inactive calls. Unless noted, calls follow the shape of the dose curve; as a rule, active = well fitted curve in the direction sought with a large enough effect; inconclusive = small, poorly fitted or top-dose-only effect, or another doubt; inactive = no such curve, though single readings can be large; an effect the other way counts as inactive or inconclusive.

What was measured:
[1] = Cell Viability - LYMP2-011 (AID 969);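 also: 0% = DMSO only and full inhibition = 92 µM tetraoctylammonium bromide; nearly all actives have a fitted effect of over 60% in size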
Summary of the method: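 Cells seeded at 2500 per well rest 5 hr before compound addition, then incubate 24 hr at 37 C. CellTiter-Glo reagent is added for 30 min at room temperature before luminescence detection.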

[2] = Cell Viability - LYMP2-017 (AID 972); also: series mostly up to about 92 µM; % is scaled to controls: 0 for no effect and ±100 for the full control effect; nearly all actives have a fitted effect of over 55% in size
Summary of the method: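 In this qHTS format, lymphoblastoid cells in complete medium receive test compound for a day at 37 C before ATP content is quantified by luciferase luminescence. Reported AC50 figures come from standard Hill-equation curve fitting.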

[3] = Cell Viability - LYMP2-021 (AID 974);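 also: compound exposure lasts 24 hours at 37 °C; % is scaled to controls: 0 for no effect and ±100 for the full control effect; nearly all actives have a fitted effect of over 55% in size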
Summary of the method: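 In qHTS format, compounds are tested against 2500 lymphoblastoid cells per well for 24 h; viable cell number is inferred from ATP-driven luciferase light, and Hill-equation fitting yields AC50 values.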

[4] = Cell Viability - LYMP2-023 (AID 975);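 also: cellular ATP measured by luciferase luminescence as viability proxy; series mostly up to about 92 µM; plate controls were DMSO only for no effect and 92 µM tetraoctylammonium bromide control for full effect; nearly all actives have a fitted effect of over 55% in size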
Summary of the method: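 In this qHTS, ATP-based luciferase luminescence (CellTiter-Glo) is quantified in human lymphoblastoid cells after 24 hr compound treatment at 37 C; tetraoctylammonium bromide serves as positive control. Concentration-response curves are Hill-fitted to give AC50.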

[5] = Cell Viability - LYMP2-007 (AID 979);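 also: cells exposed to compound for 24 h before reading; 0% = DMSO only and the negative end = 92 µM tetraoctylammonium bromide; nearly all actives have a fitted effect of over 60% in size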
Summary of the method: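 Measured via luciferase-based ATP quantitation: lymphoblastoid cells, 24 hr compound exposure at 37 C, AC50 from Hill fits.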

[6] = Cell Viability - LYMP2-010 (AID 981); also: % is scaled to controls: 0 for no effect and ±100 for the full control effect; nearly all actives have a fitted effect of over 55% in size
Summary of the method: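 This 24 hr viability screen uses LYMP2-010 lymphoblastoid cells, quantifies ATP via luciferase luminescence, and derives AC50 from Hill fits of qHTS concentration-response data.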

[7] = Cell Viability - LYMP2-014 (AID 983);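 also: series mostly up to about 92 µM; plate controls were DMSO only for no effect and 92 µM tetraoctylammonium bromide for full effect; nearly all actives have a fitted effect of over 50% in size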
Summary of the method: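 Quantitative HTS in lymphoblastoid cells: 24 hr compound exposure, then CellTiter-Glo ATP luminescence. Positive control was tetraoctylammonium bromide, 6.4pM to 92 uM.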

[8] = Cell Viability - LYMP2-016 (AID 984)
Summary of the method: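 Acute toxicity in a Coriell human lymphoblastoid line is scored as loss of intracellular ATP over 24 h of treatment in complete medium. CellTiter-Glo signal is fitted across concentrations with the Hill equation to give AC50.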

[9] = Cell Viability - LYMP2-020 (AID 986)
Summary of the method: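 Cells at 2500 per well receive a 24 hr compound exposure at 37 C. Viability is measured as ATP-dependent luciferase luminescence, with AC50 modeled from qHTS concentration-response curves.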

[10] = Cell Viability - LYMP2-024 (AID 988);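 also: plate controls were DMSO only for no effect and 92 µM tetraoctylammonium bromide for full effect; nearly all actives have a fitted effect of over 60% in size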
Summary of the method: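 Cells at 2500 per well received compound for 24 hr after a 5 hr settling period. Viability was scored by CellTiter-Glo luminescence, with AC50 from Hill fits.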

[11] = Cell Viability - LYMP2-026 (AID 989); also: % is scaled to controls: 0 for no effect and ±100 for the full control effect; nearly all actives have a fitted effect of over 50% in size
Summary of the method: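 Acute toxicity screen in complete culture medium, with 24 hr compound exposure at 37 C. Viability read as cellular ATP via luciferase reaction, with tetraoctylammonium bromide (6.4pM to 92 uM) as positive control.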

[12] = Cell Viability - LYMP1-002 - Assay at 24 hr (AID 993); also: % is scaled to controls: 0 for no effect and ±100 for the full control effect
Summary of the method: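 Viability was judged from intracellular ATP using a luciferase read-out, following a 24-hour compound incubation at 37 C of lymphoblastoid cells seeded at 2500 per well. Concentration-response data were fitted to the Hill equation for AC50.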

[13] = Cell Viability - LYMP1-002 - Assay at 40 hr (AID 994);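 also: 0% = DMSO only and full inhibition = 92 µM tetraoctylammonium bromide; nearly all actives have a fitted effect of over 60% in size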
Summary of the method: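 Concentration-dependent ATP loss after 40 hr treatment at 37 C defined toxicity; AC50 values were obtained by fitting the standard Hill equation.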

[14] = target: Estrogen receptor (Homo sapiens) (UniProt P03372); assay: qHTS assay for small molecule antagonists of estrogen receptor alpha signaling (AID 588513; active = well fitted curve in the direction sought with a large enough effect in the signal ratio, with a control signal flat, not every such curve was filed as active; the % refers to the signal ratio; also: % is scaled to controls: 0 for no effect and ±100 for the full control effect)
Summary of the method: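 Cells were plated at 5000/well and incubated 4 h at 37 C. Compounds were added as 1:2 dilution series, duplicates. 17-beta-estradiol (0.5nM final) was added for 18 h before CCF4 detection.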

[15] = target: Estrogen receptor (Homo sapiens) (UniProt P03372); assay: qHTS assay for small molecule agonists of estrogen receptor alpha signaling (AID 588514; calls by dose curve;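 also: 0% = vehicle only and 100% = reference agonist; nearly all actives have a fitted effect of over 70% in size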)
Summary of the method: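 Fluorescence from CCF4 cleavage reports ER-alpha-driven beta-lactamase expression in HEK 293 cells treated 18 hrs at 37 C. Data normalized to 17-beta-estradiol (20 nM) and DMSO, fitted to Hill equation.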

[16] = target: Glucocorticoid receptor (Homo sapiens) (UniProt P04150); assay: qHTS assay for small molecule agonists of glucocorticoid receptor signaling (AID 588532; active = well fitted curve in the direction sought with a large enough effect in the signal ratio, with a control signal flat; the % refers to the signal ratio;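 also: 100% = dexamethasone at 0.1 µM and 0% = DMSO only wells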); conditions: HeLa MMTV-bla, beta-lactamase ratio, agonist, 18 h; stronger effect = higher value; percent of dexamethasone control, DMSO zero
Summary of the method: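 Quantitative HTS using CellSensor MMTV-bla HeLa cells in charcoal/dextran-treated serum; compounds tested up to 92 uM. After 18 h at 37 C, CCF4 dye reported reporter induction.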

[17] = target: Peroxisome proliferator-activated receptor gamma (Homo sapiens) (UniProt P37231); assay: qHTS assay for small molecule agonists of peroxisome proliferator-activated receptor gamma signaling (AID 588536; active = well fitted curve in the direction sought with a large enough effect in the signal ratio, with a control signal flat, not every such curve was filed as active; the % refers to the signal ratio;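 also: 0% = DMSO basal wells and 100% = rosiglitazone at 2 µM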)
Summary of the method: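 Cells were plated and held 6–6.5 h at 37 C, then compounds were added as a titration series. After a further 16 h, CCF4 dye was loaded for 2 h at room temperature and emission at 460/530 nm recorded.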

[18] = target: Vitamin D3 receptor (Homo sapiens) (UniProt P11473); assay: qHTS assay for small molecule antagonists of vitamin D receptor signaling (AID 588541; calls by dose curve;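 also: receptor activated by calcitriol during compound treatment; series mostly up to about 77 µM; % is scaled to controls: 0 for no effect and ±100 for the full control effect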)
Summary of the method: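 Antagonist-mode beta-lactamase reporter assay: HEK293T VDR-UAS-bla cells were exposed to titrated compound alongside 1-alpha,25-dihydroxyvitamin D3 at 3 nM final for 16 h. Values were normalized to the 50 nM agonist control and DMSO basal, with IC50 and efficacy from Hill equation fits.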

[19] = qHTS assay for small molecule antagonists of retinoid X receptor alpha signaling (AID 588546; active = well fitted inhibition curve with a large enough effect in the signal ratio, with a control signal flat, not every such curve was filed as active; the % refers to the signal ratio;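 also: cells stimulated with 9-cis-retinoic acid as agonist; % is scaled to controls: 0 for no effect and ±100 for the full control effect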); conditions: HEK293T RXRa-UAS-bla, beta-lactamase ratio, antagonist mode; measured here: W530 green channel, cytotoxicity proxy
Summary of the method: (§1)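 Beta-lactamase reporter inhibition, read as CCF4 fluorescence ratio (ex 405, em 460/530 nm) after 2 h at RT. HEK293T UAS-bla cells, 2500/well, were stimulated with 9-cis-RA at 500 or 100 nM final alongside test compound for 18 h at 37 C.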

[20] = target: Retinoic acid receptor RXR-alpha (Homo sapiens) (UniProt P19793); assay: as above; conditions: HEK293T RXRa-UAS-bla, beta-lactamase ratio, antagonist mode
Summary of the method: as §1

[21] = target: Thyroid hormone receptor beta (Homo sapiens) (UniProt P10828); assay: qHTS assay for small molecule antagonists of thyroid hormone receptor beta signaling (AID 588547; active = well fitted inhibition curve with a large enough effect in the signal ratio, with a control signal flat, not every such curve was filed as active; the % refers to the signal ratio); conditions: TR-UAS-bla HEK293, beta-lactamase ratio, antagonist mode, 18 h
Summary of the method: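 Inhibition of T3-driven (0.4nM final) beta-lactamase reporter activity was measured over 0.59 nM to 92 uM compound after 18 h at 37 C. The cells were GripTite HEK293 TR-UAS-bla in charcoal/dextran-stripped serum, with CCF4 ratio read-out and IC50 from Hill fits.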

[22] = target: Voltage-gated inwardly rectifying potassium channel KCNH2 (Homo sapiens) (UniProt Q12809); assay: qHTS Assay for Small Molecule Inhibitors of the Human hERG Channel Activity (AID 588834);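 also: potency is read from the fitted curve at half-maximal effect; lower thallium flux fluorescence means stronger hERG block; nearly all actives have a fitted effect of over 50% in size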
Summary of the method: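 Cells were infected with hERG-BacMam virus for 4 hrs at room temperature, grown overnight, then seeded at 2000/well. After dye loading and roughly 10 min compound treatment, thallium influx was triggered and fluorescence recorded.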

[23] = qHTS assay for small molecule agonists of the antioxidant response element (ARE) signaling pathway (AID 651741; active = well fitted activation curve with a large enough effect in the signal ratio; the % refers to the signal ratio; also: potency is read from the fitted curve at half-maximal effect)
Summary of the method: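 Agonist activity is measured as ARE-driven beta-lactamase expression in a stable HepG2 reporter line, using 16 h compound treatment at 37 C and a FRET substrate fluorescence readout after 2 h.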

[24] = qHTS assay to identify small molecules that stimulate interleukin-8 (IL-8) secretion (AID 651758; active = well fitted activation curve with a large enough effect in the signal ratio; the % refers to the signal ratio; also: 0% is about no effect)
Summary of the method: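 Secreted IL-8 measured homogeneously by TR-FRET (two labelled anti-IL-8 antibodies, 1-3 h at room temperature) after a 16 h, 37 C compound treatment of THP-1 cells at 2000 cells/well.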

[25] = qHTS assay for environmental chemicals that activate the Aryl hydrocarbon Receptor (AhR) signaling pathway (AID 651777); conditions: 1A2-DRE human hepatoma cells, luciferase, 24 h; activation: stronger effect = higher value; also: % of control where 0% means no effect; nearly all actives have a fitted effect of over 15% in size
Summary of the method: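 Human hepatoma 1A2-DRE cells, stably carrying a dioxin response element and CYP1A2 promoter driving luciferase, were exposed to compounds for 24 hr at 37 C and 5% CO2. Luciferase signal was then read after 30 min One-Glo at room temperature.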

[26] = target: Peroxisome proliferator-activated receptor alpha (Homo sapiens) (UniProt Q07869); assay: qHTS assay for small molecule agonists of the peroxisome proliferator-activated receptor alpha (PPARalpha) signaling pathway (AID 651778); conditions: PathHunter PPARalpha complementation, chemiluminescence, 6 h; max response: stronger effect = higher value; also: % of control where 0% means no effect
Summary of the method: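 Chemiluminescence from complemented enzyme reported PPARalpha activation in cells after 6 hr of compound treatment at 37 C. The detection reagent was incubated for 60 min at room temperature, and compounds were scored as agonists.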

[27] = target: Nuclear receptor ROR-gamma (Homo sapiens) (UniProt P51449); assay: qHTS assay for small molecule antagonists of the retinoid-related orphan receptor gamma (ROR-gamma) signaling pathway (AID 651802)
Summary of the method: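 Doxycycline-induced reporter activity in engineered CHO cells (TET-inducible ROR, RORE-LUC) was measured by luminescence after 16hr compound exposure at 37C.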

[28] = qHTS assay for small molecule agonists of the antioxidant response element (ARE) signaling pathway measured by Nrf2-dependant transcriptional activity - cell viability counter screen (AID 720653; active = well fitted curve in the direction sought with a large enough effect in the repeat runs; an effect the other way counts as inactive or inconclusive; also: % is scaled to controls: 0 for no effect and ±100 for the full control effect); conditions: ARE-bla HepG2 viability, CellTiter-Glo ATP luminescence, 16 h; max response: stronger effect = lower value
Summary of the method: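 Cytotoxicity counter screen: intracellular ATP quantified by CellTiter-Glo luminescence in the same ARE-bla HepG2 plates, after 16 h compound exposure and a 2 h beta-lactamase substrate step.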

[29] = qHTS assay for cell viability of HEK293 cells (AID 743288); conditions: ATP luminescence (CellTiter-Glo), 18 h; max response: stronger effect = lower value; also: % is scaled to controls: 0 for no effect and ±100 for the full control effect; nearly all actives have a fitted effect of over 50% in size
Summary of the method: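 Quantitative high-throughput screen: compounds were pinned onto parental HEK293 cells (2,000 per well) after a minimum 5 h settling at 37 C, incubated 18 h at 37 C, and intracellular ATP measured by luciferase luminescence.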

[30] = qHTS assay for cell viability of the p53RE-bla HCT-116 cell line (AID 743292)
Summary of the method: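 CellSensor p53RE-bla HCT-116 cells, 4,000/well, preincubated 5 h at 37 C, then exposed to compounds in DMSO for 16 h at 37 C. Viability read as CellTiter-Glo luminescence (intracellular ATP) after 30 min at room temperature.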

Chain of Estrogen receptor (Homo sapiens) (P03372 whole entry, looked up): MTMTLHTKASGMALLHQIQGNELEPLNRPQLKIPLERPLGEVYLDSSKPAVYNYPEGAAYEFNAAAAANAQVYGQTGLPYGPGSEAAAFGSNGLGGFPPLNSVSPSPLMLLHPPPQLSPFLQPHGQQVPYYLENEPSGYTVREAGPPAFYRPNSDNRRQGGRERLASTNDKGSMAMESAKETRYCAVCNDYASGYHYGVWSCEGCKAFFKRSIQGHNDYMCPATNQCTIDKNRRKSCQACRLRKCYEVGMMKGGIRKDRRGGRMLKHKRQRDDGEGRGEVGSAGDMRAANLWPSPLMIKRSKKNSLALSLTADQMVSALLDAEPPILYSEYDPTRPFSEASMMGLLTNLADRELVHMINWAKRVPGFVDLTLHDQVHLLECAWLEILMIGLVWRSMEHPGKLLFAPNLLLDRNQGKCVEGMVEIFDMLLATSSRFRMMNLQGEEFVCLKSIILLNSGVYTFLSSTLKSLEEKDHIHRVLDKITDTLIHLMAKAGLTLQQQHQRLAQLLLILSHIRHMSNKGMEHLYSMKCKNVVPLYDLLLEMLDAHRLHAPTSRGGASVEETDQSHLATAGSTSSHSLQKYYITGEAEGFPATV
Chain of Thyroid hormone receptor beta (Homo sapiens) (P10828 whole entry, looked up): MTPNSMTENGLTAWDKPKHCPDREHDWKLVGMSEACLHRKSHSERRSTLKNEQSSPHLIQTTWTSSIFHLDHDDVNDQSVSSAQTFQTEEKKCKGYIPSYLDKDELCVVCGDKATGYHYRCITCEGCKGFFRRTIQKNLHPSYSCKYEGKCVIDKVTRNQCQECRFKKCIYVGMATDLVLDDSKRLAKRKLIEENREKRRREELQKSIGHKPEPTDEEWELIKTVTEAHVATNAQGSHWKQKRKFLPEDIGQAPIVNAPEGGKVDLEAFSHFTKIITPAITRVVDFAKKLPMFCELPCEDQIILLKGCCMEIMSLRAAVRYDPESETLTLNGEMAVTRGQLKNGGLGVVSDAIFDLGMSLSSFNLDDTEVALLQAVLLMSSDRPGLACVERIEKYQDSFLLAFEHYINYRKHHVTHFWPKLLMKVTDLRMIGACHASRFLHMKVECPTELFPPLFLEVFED
Chain of Voltage-gated inwardly rectifying potassium channel KCNH2 (Homo sapiens) (Q12809 whole entry, looked up): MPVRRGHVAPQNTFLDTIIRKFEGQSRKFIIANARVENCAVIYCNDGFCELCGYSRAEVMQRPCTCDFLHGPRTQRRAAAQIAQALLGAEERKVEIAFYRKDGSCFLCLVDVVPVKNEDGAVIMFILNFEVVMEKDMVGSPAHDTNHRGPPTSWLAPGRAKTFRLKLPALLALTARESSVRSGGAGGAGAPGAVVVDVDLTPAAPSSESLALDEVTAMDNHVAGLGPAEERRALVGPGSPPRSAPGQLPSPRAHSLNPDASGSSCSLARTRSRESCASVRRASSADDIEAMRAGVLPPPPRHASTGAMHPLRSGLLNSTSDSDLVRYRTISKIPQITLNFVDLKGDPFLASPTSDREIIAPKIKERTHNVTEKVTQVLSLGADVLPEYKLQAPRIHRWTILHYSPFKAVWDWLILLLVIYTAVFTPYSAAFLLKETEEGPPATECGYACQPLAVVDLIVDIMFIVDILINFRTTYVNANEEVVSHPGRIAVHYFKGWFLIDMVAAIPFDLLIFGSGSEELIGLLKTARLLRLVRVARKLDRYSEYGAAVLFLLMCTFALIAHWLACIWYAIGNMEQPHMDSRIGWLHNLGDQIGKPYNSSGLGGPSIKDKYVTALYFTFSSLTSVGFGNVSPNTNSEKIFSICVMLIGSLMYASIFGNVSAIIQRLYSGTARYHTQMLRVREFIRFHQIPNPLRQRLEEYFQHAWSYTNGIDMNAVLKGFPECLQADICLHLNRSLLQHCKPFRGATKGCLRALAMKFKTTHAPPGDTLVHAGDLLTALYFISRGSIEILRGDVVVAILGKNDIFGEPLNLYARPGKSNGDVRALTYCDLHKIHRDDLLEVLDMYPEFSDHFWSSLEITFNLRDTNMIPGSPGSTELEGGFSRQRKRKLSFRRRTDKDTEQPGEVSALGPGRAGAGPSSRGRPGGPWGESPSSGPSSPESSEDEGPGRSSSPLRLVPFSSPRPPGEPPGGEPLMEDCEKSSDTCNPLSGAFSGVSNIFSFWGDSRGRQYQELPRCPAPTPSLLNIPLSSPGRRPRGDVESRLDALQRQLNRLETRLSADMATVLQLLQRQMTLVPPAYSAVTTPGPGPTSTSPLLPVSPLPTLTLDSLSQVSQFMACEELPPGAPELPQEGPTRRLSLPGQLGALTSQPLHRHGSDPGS
Chain of Glucocorticoid receptor (Homo sapiens) (P04150 whole entry, looked up): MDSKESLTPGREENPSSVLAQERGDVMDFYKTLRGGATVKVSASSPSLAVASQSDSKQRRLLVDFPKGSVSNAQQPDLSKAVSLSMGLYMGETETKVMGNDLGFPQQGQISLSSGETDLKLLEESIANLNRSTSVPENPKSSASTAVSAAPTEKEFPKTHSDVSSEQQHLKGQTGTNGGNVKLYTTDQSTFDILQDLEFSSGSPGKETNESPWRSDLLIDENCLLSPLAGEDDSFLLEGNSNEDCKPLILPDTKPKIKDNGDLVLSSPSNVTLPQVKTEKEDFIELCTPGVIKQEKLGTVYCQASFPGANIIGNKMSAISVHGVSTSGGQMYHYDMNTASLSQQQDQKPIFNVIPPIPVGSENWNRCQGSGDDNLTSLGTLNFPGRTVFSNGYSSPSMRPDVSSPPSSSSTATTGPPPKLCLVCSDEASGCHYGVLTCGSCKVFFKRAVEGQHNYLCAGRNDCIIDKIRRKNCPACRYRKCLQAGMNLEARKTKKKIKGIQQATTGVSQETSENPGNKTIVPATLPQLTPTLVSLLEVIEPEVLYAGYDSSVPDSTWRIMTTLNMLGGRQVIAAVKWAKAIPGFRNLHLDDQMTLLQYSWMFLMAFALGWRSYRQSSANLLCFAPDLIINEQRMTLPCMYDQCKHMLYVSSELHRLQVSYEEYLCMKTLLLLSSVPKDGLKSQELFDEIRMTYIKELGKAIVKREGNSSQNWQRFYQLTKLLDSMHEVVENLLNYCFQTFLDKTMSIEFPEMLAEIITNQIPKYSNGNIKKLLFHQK
Chain of Peroxisome proliferator-activated receptor gamma (Homo sapiens) (P37231 whole entry, looked up): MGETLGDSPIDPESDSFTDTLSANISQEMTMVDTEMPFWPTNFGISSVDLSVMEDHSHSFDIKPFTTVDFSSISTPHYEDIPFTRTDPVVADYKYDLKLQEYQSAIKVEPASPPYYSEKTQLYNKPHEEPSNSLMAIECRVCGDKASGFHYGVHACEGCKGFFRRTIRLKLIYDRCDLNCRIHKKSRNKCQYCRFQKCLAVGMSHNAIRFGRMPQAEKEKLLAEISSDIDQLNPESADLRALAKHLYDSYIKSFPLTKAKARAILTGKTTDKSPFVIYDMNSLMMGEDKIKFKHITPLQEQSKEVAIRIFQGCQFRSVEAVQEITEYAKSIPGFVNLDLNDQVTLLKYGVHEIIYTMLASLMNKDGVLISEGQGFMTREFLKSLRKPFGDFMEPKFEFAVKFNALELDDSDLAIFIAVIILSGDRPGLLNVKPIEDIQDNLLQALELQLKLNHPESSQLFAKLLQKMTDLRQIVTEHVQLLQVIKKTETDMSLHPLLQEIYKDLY
Chain of Vitamin D3 receptor (Homo sapiens) (P11473 whole entry, looked up): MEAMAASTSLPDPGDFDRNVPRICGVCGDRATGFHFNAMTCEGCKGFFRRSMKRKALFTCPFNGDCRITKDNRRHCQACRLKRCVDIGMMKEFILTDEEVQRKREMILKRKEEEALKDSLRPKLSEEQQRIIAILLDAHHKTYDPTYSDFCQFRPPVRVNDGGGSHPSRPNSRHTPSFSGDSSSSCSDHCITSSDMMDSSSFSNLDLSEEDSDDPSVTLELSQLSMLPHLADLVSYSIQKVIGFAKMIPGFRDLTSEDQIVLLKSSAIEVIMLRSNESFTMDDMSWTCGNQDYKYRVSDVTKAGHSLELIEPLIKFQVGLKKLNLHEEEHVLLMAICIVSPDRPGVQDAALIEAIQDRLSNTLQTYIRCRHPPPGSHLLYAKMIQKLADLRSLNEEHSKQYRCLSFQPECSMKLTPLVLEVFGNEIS
Chain of Nuclear receptor ROR-gamma (Homo sapiens) (P51449 whole entry, looked up): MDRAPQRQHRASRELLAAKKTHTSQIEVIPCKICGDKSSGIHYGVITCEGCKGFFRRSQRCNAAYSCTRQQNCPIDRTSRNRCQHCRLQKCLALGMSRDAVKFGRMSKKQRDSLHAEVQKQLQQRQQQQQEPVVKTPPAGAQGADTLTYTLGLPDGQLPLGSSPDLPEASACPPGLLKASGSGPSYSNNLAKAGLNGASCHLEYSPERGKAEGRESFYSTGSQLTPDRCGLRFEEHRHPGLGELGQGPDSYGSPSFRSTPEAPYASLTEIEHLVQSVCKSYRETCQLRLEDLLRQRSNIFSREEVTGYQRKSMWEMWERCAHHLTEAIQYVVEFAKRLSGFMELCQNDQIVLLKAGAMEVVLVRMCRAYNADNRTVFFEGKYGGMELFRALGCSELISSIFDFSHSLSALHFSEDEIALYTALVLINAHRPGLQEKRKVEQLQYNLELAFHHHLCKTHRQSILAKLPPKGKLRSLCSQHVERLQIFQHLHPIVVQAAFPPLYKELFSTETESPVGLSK
Chain of Retinoic acid receptor RXR-alpha (Homo sapiens) (P19793 whole entry, looked up): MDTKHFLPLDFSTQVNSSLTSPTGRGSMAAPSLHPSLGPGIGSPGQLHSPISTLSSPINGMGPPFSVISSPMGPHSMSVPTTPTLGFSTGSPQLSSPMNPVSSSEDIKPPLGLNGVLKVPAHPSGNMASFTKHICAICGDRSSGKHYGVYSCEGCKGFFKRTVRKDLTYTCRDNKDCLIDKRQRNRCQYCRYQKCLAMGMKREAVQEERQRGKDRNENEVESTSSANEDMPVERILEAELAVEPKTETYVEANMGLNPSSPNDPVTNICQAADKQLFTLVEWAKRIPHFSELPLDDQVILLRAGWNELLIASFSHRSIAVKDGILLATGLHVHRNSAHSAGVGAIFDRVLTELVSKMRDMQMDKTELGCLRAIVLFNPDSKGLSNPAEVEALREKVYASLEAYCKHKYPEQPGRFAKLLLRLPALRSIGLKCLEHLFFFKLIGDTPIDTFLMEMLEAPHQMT

O=C1OC2(c3cc(Br)c(O)c(Br)c3Oc3c2cc(Br)c(O)c3Br)c2c(Cl)c(Cl)c(Cl)c(Cl)c21
active: Potency [22] 3.98 µM | Potency [23] 66.8 µM | Potency [30] 39.8 µM
inactive: Potency [1] | Potency [2] | Potency [3] | Potency [4] | Potency [5] | Potency [6] | Potency [7] | Potency [8] | Potency [9] | Potency [10] | Potency [11] | Potency [12] | Potency [13] | Potency [14] | outcome [15] | activation [16] 0.908% | outcome [17] | Potency [18] | max response [20] 7.11% | activity change % (negative = inhibition) [21] 2.12% | outcome [24] | activation [25] -2.87% | max response [26] 0.0759% | Potency [27] | max response [28] -22.4% | max response [29] -29.6%
20.8%: max response [19]
